Results: PubChem BioAssay
Entries with a potency or affinity are not part of this list. Results filed as inconclusive are left out. Activity calls are given as the source filed them. Unless noted, the rule behind the calls is not given here.

Legend:
[1] = RMG-1 ovarian cancer cell viability loss – cherry-pick, dose response (AID 687029;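 active = signal drop whose fitted half-maximal concentration is at most twice the top valid dose, in every test run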;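 note: cells exposed to compound for 96 hours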)
[2] = IOSE-T80 viability loss, PAX8-independent line – cell-based, cherry-pick, selectivity assay for PAX8 inhibitor project, dose response (AID 687032;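 active = fitted half-maximal concentration for viability loss no higher than twice the top valid dose, in every repeat run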;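 note: cells exposed to compound for 96 h before reading; 0% = neutral control wells and -100% = 2 µM mitoxantrone kill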)
[3] = CMV-driven luciferase expression suppression in HEK293 – cell-based, luminescence, dry powder, counter-screen for Pax8 inhibitor project, dose response (AID 743020;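 active = signal-lowering compounds whose fitted half-maximal concentration is at or below twice the top tested dose in every run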;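 note: HEK293 cells stably expressing the CMV luciferase reporter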)
[4] = general cell-killing toxicity readout – plate reader, dry powder samples, cytotoxicity control for PAX8 inhibitor project, dose response (AID 743021)
[5] = IGROV1 cell killing – plate reader, dry powder samples, PAX8 inhibitor project, dose response (AID 743043);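 note: more negative means fewer viable cells or more cytotoxicity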
[6] = OVCAR-3 cell viability loss – plate reader, dry powder samples, PAX8 inhibitor project, dose response (AID 743044); conditions: max activity: at 35 µM, stronger effect = lower value unless noted
[7] = toxicity toward immortalized ovarian surface epithelium – cell-based, plate reader, dry powder samples, cytotoxicity control for PAX8 inhibitor project, dose response (AID 743045);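 note: 0% = neutral control median and -100% = positive control median; more negative values mean more cell killing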
[8] = A2780 cell killing – plate reader, dry powder samples, cytotoxicity control, dose response (AID 743046);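 note: 0% = neutral control wells and -100% = cytotoxic reference compound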
[9] = OVCAR8 cell viability loss – plate reader, dry powder samples, PAX8 project, dose response (AID 743197)

Measured: max activity

C[C@H]1CCCCO[C@H](CN(C)C(=O)Nc2ccc(F)cc2)[C@@H](C)CN([C@@H](C)CO)C(=O)c2cc(NC(=O)Nc3ccc(C(F)(F)F)cc3)ccc2O1
inactive: [1] | [2] | [3] | [4] | [5] | [6] 8.44% [at 16 µM, stronger effect = lower value] | [7] | [8]

C[C@@H]1CN([C@@H](C)CO)C(=O)c2cc(NC(=O)Nc3ccc(C(F)(F)F)cc3)ccc2O[C@@H](C)CCCCO[C@H]1CN(C)Cc1ccc(Cl)c(Cl)c1
inactive: [1] | [2] | [3] | [4] | [5] | [6] -12.8% [at 0.26 µM, stronger effect = lower value] | [7] | [8] | [9]

O=C(C[C@@H]1CC[C@H]2[C@@H](COC[C@@H](O)CN2Cc2cccc(C(F)(F)F)c2)O1)NCc1ccc(F)cc1
inactive: [1] | [2] | [3] | [4] | [5] | [6] 13.4% [at 2.1 µM, stronger effect = lower value] | [7] | [8]

CCCN1[C@H](C(=O)N2CCOCC2)[C@@H](CO)[C@@H]2Cn3c(ccc(/C=C/c4ccccc4)c3=O)[C@@H]21
inactive: [1] | [2] | [3] | [4] | [5] | [6] -10.3% [at 0.5 µM, stronger effect = lower value] | [7] | [8]

C[C@H](CO)N1C[C@H](C)[C@H](CN(C)Cc2ccc(C(F)(F)F)cc2)OCCCC[C@H](C)Oc2ccc(NC(=O)c3ccccc3)cc2C1=O
inactive: [1] | [2] | [3] | [4] | [5] | [6] -59.7% | [7] | [8]

C[C@@H]1CCCCO[C@H](CN(C)Cc2ccc(C(F)(F)F)cc2)[C@H](C)CN([C@H](C)CO)C(=O)c2cc(NS(=O)(=O)c3ccc(F)cc3)ccc2O1
inactive: [1] | [2] | [3] | [4] | [5] | [6] -10.2% | [7] | [8] | [9]

Cc1ccc(S(=O)(=O)Nc2ccc3c(c2)C(=O)N([C@@H](C)CO)C[C@H](C)[C@@H](CN(C)Cc2ccc(Cl)c(Cl)c2)OCCCC[C@@H](C)O3)cc1
inactive: [1] | [2] | [3] | [4] | [5] | [6] -5.1% [at 16 µM, stronger effect = lower value] | [7] | [8]

C[C@@H]1CCCCO[C@H](CN(C)Cc2ccc(C(F)(F)F)cc2)[C@H](C)CN([C@H](C)CO)C(=O)c2cc(NC(=O)Nc3ccc(F)cc3)ccc2O1
inactive: [1] | [2] | [3] | [4] | [5] | [6] 10.2% [at 1 µM, stronger effect = lower value] | [7] | [8] | [9]

Cc1ccc(S(=O)(=O)Nc2cccc3c2O[C@@H](CN(C)C(=O)Nc2ccc(C(F)(F)F)cc2)[C@@H](C)CN([C@H](C)CO)C3=O)cc1
inactive: [1] | [2] | [3] | [4] | [5] | [6] 25% [at 2.1 µM, stronger effect = lower value] | [7] | [8] | [9]

C[C@@H]1CCCCO[C@H](CN(C)Cc2ccccc2)[C@H](C)CN([C@H](C)CO)C(=O)c2cc(NC(=O)Nc3ccc(C(F)(F)F)cc3)ccc2O1
inactive: [1] | [2] | [3] | [4] | [5] | [6] -9.62% | [7] | [8] | [9]

C[C@@H]1CN([C@H](C)CO)C(=O)Cc2cc(NC(=O)Nc3ccc(F)cc3)ccc2O[C@H]1CN(C)C(=O)Nc1ccc(C(F)(F)F)cc1
inactive: [1] | [2] | [3] | [4] | [5] | [6] -34.3% | [7] | [8] | [9]
